KB-V1 cytotox – kills drug-selected multidrug resistant KB-V1 cells; KB-V1 MDR cells viability, CellTiter-Glo, 72 h; Potency, µM (titrated, usually from 46.1 µM), usual class: cytotoxic; 400,000 compounds, 3.4% hits; also: nearly all actives have a fitted effect of over 60% in size
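Drug-selected KB-V1 cells, grown in DMEM lacking phenol red with 10% FBS, receive compound titrations; after three days at 37 degrees C, surviving cell ATP is quantified by CellTiter-Glo luminescence and responses normalized and curve-fitted.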
TDP1 cell CPT – DT40-hTDP1 cell growth loss with CPT | chicken DT40 Tdp1-/-;hTDP1 cells + 20 nM CPT, ATP luminescence, 48 h | Potency, µM (series often up to 46.2 µM), without a hit: at the top dose activity change, negative = growth inhibition, most hits filed as inhibitors | 420,000 compounds, 12% hits; also: nearly all actives have a fitted effect of over 55% in size
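Cell growth measured by CellTiter-Glo luminescence after a minimum 48 h, 37 C compound exposure with 20 nM CPT in Tdp1-knockout DT40 cells stably expressing hTDP1, seeded 400/well; qHTS titration format.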
HT1080 IDH1KD tx – toxicity to HT-1080 IDH1 knockdown cells (counter line) | Potency, µM (highest dose often 46.1 µM), inactives show at the highest dose activity, negative = toxicity, usual class: cytotoxic | AID 686971 | 360,000 compounds, 2% hits | HT-1080 IDH1 knockdown viability, ATP luminescence, 48 h;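 also: 0% = DMSO wells and -100% = cell-free medium wells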
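In this qHTS, HT-1080 cells depleted of IDH1 are exposed for 48 h at 37 °C to compound titrations. Toxicity is scored from CellTiter-Glo luminescence, with DMSO as full viability and medium alone as none.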
KB-3-1 tox – KB-3-1 parental cell cytotoxicity | 400,000 compounds, 1.4% hits | Potency, µM (titrated, usually from 46.1 µM), most hits filed as cytotoxic | KB-3-1 viability, CellTiter-Glo ATP luminescence, 72 h | AID 1347075; also: nearly all actives have a fitted effect of over 60% in size
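Parental KB-3-1 adenocarcinoma cells in phenol-red-free DMEM with 10% FBS were pin-treated with compounds at several concentrations, incubated 72 h at 37 °C, and viability read by CellTiter-Glo luminescence; concentration-effect curves were fitted after normalization.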
HT1080-NT tox – kills 2HG-producing HT-1080-NT fibrosarcoma cells; HT-1080-NT fibrosarcoma viability, CellTiter-Glo ATP luminescence, 48 h; Potency, µM (top dose mostly 46.1 µM), for the others: top-dose activity, negative = less viability, most hits filed as cytotoxic; 360,000 compounds, 1.6% hits; AID 686970;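 also: NT is the 2HG producing partner of a matched IDH1 knockdown line; 0% = DMSO-treated cells and -100% = media-only wells without cells; nearly all actives have a fitted effect of over 55% in size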
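Viability of the 2HG-overproducing fibrosarcoma line after 48 hours of compound exposure at 37 degrees C was determined by luminescence with CellTiter-Glo, and concentration-effect curves were then fitted and categorized.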
TDP1 cell noCPT – qHTS for Inhibitors of human tyrosyl-DNA phosphodiesterase 1 (TDP1): qHTS in cells in absence of CPT | Potency, µM (doses to about 46.2 µM), inactives show top-dose activity change, negative = growth inhibition, actives largely listed as inhibitors | 420,000 compounds, 15% hits | DT40 Tdp1-/- hTDP1 cells, no CPT, ATP luminescence, 48 h; also: nearly all actives have a fitted effect of over 55% in size
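Chicken DT40 Tdp1-/- cells stably complemented with human TDP1 were seeded at 400 cells/well with DMSO in place of 20 nM camptothecin. After compound pinning, cells grew at least 48 hr at 37 °C; viability read by CellTiter-Glo luminescence.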
The depositor's hits bear a star; i = inactive; ? = inconclusive; · = no result shown; ! = a repeat was not active. Most compounds without a hit are left out; they make up all but 19% or so of the library. Calls follow the shape of the dose curve; as a rule, active = well fitted curve in the direction sought with a large enough effect; inconclusive = small, poorly fitted or top-dose-only effect, or another doubt; inactive = no such curve, though single readings can be large; an effect the other way counts as inactive or inconclusive. Unless noted, % is scaled to controls: 0 for no effect and ±100 for the full control effect; potency is read from the fitted curve at half-maximal effect.

SMILES | KB-V1 cytotox | TDP1 cell CPT | HT1080 IDH1KD tx | KB-3-1 tox | HT1080-NT tox | TDP1 cell noCPT
Cc1noc(C)c1COc1ccc(C(=O)Nc2ncccc2O)cc1 | ? | ? | 0% | i | 0% | ?
CCNc1nc(SCC(=O)Nc2ccc(Cl)c(Cl)c2)nc(N(C)C)n1 | i | ? | 1% | i | -6% | 15µM*
Cc1ccccc1NC(=O)C1CC(=O)N(Cc2ccccc2)C1 (stereo not drawn) | i | 5% | 21% | i | 9% | -109%
Clc1ccc(Cn2ncc3c(N4CCOCC4)ncnc32)cc1 | ? | ? | -9% | i | -2% | 23µM*
CN(CC(=O)NC1CCN(Cc2ccccc2)CC1)S(=O)(=O)c1ccc(Br)s1 | ? | ? | 2% | 23µM* | -1% | ?
COc1ccc(-n2c(CCC(=O)O)ccc2-c2ccccc2)cc1 | i | -2% | 0% | i | -6% | -11%
CCN(C(=O)c1ccc2c(c1)OCO2)C12CC3CC(CC(C3)C1)C2 | i | ? | -1% | i | -3% | 23µM*
O=C(NCCn1cc(SCc2ccc(Cl)cc2)c2ccccc21)c1cccs1 | i | ? | · | i | · | ?
Cc1cccnc1C1=NOC(Cc2ccccc2)C(=O)N1Cc1ccc2c(c1)OCO2 (stereo not drawn) | ? | -2% | 0% | i | 5% | ?
COc1ccc(N2CC(O)=C(c3nc(-c4ccc(F)cc4)cs3)C2=N)cc1OC | i | ? | -14% | i | -2% | 18µM*
CSc1cccc(NC(=S)NN(C)C)c1 | i | ? | 9% | i | 8% | 18µM*
O=C(O)c1ccccc1NSc1ccccc1[N+](=O)[O-] | i | 9% | -15% | i | 0% | -23%
Cc1ccc(NC(=O)CSc2ccccc2NC(=O)c2cccc(Cl)c2)cc1Cl | ? | -54% | 12% | i | 3% | -61%
COc1ccccc1NC(=O)CN1CCC(c2nc3ccccc3[nH]2)CC1 | ? | ? | -8% | i | -10% | 15µM*
Cn1ccc(CC(=O)N2CCC(N3CCC(C(=O)N4CCCC4)CC3)CC2)c1 | i | -4% | -1% | i | 6% | -8%
COCCn1c(=O)c(-c2cc(F)cc(F)c2)nc2cnc(Oc3cccc(Cl)c3)nc21 | · | ? | · | · | · | -19%
CC(C)N(Cc1ccccc1)S(=O)(=O)c1ccc(-n2cccn2)cc1 | ? | ? | -24% | i | -14% | ?
CCN(CC)C(=O)C1CCN(S(=O)(=O)c2ccc3c(c2)CCCN3C(C)=O)CC1 | i | 23µM* | · | i | · | ?
CC(=O)c1ccc(N2Cc3ccccc3C2=NC(=O)c2cccs2)cc1 | ? | ? | -8% | i | -3% | ?
CC(C)CC(NC(=O)C(NC(=O)C(Cc1ccc(OCc2ccccc2)cc1)NC(=O)OC(C)(C)C)C(C)C)C(N)=O (stereo not drawn) | ? | ? | 0% | i | -7% | 16µM*
COc1cc(/C=C2\N=C(C)OC2=O)cc(OC)c1OC | i | ? | 11% | i | 11% | ?
CCc1ccc(S(=O)(=O)c2c[nH]c3cc(OC)c(OC)cc3c2=O)cc1 | i | -24% | · | i | · | ?
CCNC(=O)C1(C)CCN(C(=O)c2ccccc2OC(F)(F)F)C1 (stereo not drawn) | i | -9% | 21% | i | 21% | 1%
COc1cccc(CNc2ncnc3nc[nH]c23)c1 | ? | ? | · | i | · | ?
O=C(CCCn1c(=O)c2sccc2n(Cc2cccc(Cl)c2)c1=O)NCc1ccc2c(c1)OCO2 | · | ? | · | · | · | -18%
SMILES | KB-V1 cytotox | TDP1 cell CPT | HT1080 IDH1KD tx | KB-3-1 tox | HT1080-NT tox | TDP1 cell noCPT
COc1ccc(C(=O)Nc2cccc(-c3nnc(-c4ccco4)o3)c2)cc1 | 13µM* | 18µM* | ? | ? | ? | 16µM*
C[C@H](CO)N1C[C@H](C)[C@@H](CN(C)C(=O)Nc2ccc(C(F)(F)F)cc2)Oc2ccc(NC(=O)CCC(F)(F)F)cc2C1=O | ? | -25% | -13% | i | -8% | -4%
COc1ccc(C=NNC(=O)CCCC(=O)NN=Cc2ccc(OC)c(OC)c2)cc1OC | i | ? | 10% | i | 4% | -29%
COc1ccc(C(=O)c2[nH]c(N)c(C(=O)NCCc3c[nH]c4ccccc34)c2-c2c(F)cccc2Cl)cc1 | i | 16µM* | -7% | i | -9% | 15µM*
CCOc1ccccc1NC(=O)CSc1nc2ccccc2nc1Cc1ccc(C)cc1 | ? | ? | · | i | · | ?
Cc1cc2c(cc1C)-n1nnnc1C(N1CCN(C(=O)OCc3ccccc3)CC1)C(=O)N2 (stereo not drawn) | 18µM* | 6.5µM* | ? | ? | ? | 5.8µM*
CCc1nc(NC(C)(C)C)c2cnn(-c3ccccc3)c2n1 | i | ? | ? | i | ? | 18µM*
COc1cc(-c2ccc3ncnc(NCCc4cnc[nH]4)c3c2)cc(OC)c1OC | i | · | · | i | · | ·
CCC(C)c1ccc(NC(=S)NCc2cccnc2)cc1 (stereo not drawn) | 18µM* | ? | 10% | ? | 23% | 7.3µM*
Cc1cc(C)cc(-n2ccnc2SCC(=O)Nc2ccccc2F)c1 | i | 23µM* | · | i | · | 16µM*
CCN(C[C@H]1N[C@@](C)(C(=O)OC)[C@H]2C(=O)N(Cc3ccccc3)C(=O)[C@@H]12)C(=O)c1ccc(C(C)(C)C)cc1 | i | ? | -10% | i | -20% | 16µM*
CCn1c(Cl)c(C=O)s/c1=N\S(=O)(=O)c1ccccc1 | ? | 0.82µM* | 8.2µM* | ? | 13µM* | 0.37µM*
O=C(CCn1nc(-c2ccc(Cl)cc2)ccc1=O)NCCc1ccccc1 | ? | ? | · | i | · | ?
CC1=C(c2ccc(C(C)C)cc2)S(=O)(=O)N=C1N1CCC(C(=O)NCCc2ccco2)CC1 | i | 23µM* | · | i | · | ?
